# Reference: PubChem BioAssay (NCI)
# Compounds without any hit were thinned out: in the full panel of roughly 79,000, 15% have a hit. Unmarked numbers belong to inactive results. Activity calls are given as the source filed them. Rule as the data show it: active = growth inhibition above about 70%; inactive = the rest.
# Tests used:
# [1] = NCI Yeast Anticancer Drug Screen. Data for the rad50 strain (AID 155);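 also: 0% = growth of vehicle-only cultures of the same strain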; conditions: S. cerevisiae rad50 strain growth inhibition; at 50.0 µM; stronger effect = higher value
# Procedure, shortened: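 Compounds were tested on a yeast strain with an engineered DNA damage repair alteration; the reported value is growth inhibition normalised to vehicle treatment.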
# [2] = NCI Yeast Anticancer Drug Screen. Data for the mec2-1 strain (AID 157); conditions: S. cerevisiae mec2-1 strain, at 50.0 µM, stronger effect = higher value
# Procedure, shortened: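 Using mec2-1 yeast: add compound, measure growth, express inhibition versus vehicle-treated cultures.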
# [3] = NCI Yeast Anticancer Drug Screen. Data for the sgs1 mgt1 strain (AID 161);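 also: 0% = growth of cultures given vehicle only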; conditions: S. cerevisiae sgs1 mgt1 strain, at 50.0 µM, stronger effect = higher value
# Procedure, shortened: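 This yeast growth screen uses a strain with defined DNA-repair lesions; compound-treated growth is compared with vehicle-treated growth.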
# [4] = NCI Yeast Anticancer Drug Screen. Data for the cln2 rad14 strain (AID 165);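 also: 0% = growth equal to vehicle treated cultures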; conditions: S. cerevisiae cln2 rad14 strain, at 50.0 µM, stronger effect = higher value
# Procedure, shortened: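 Yeast strain cln2 rad14, bearing defects in cell cycle control and DNA repair, serves as the test system; values reflect growth inhibition compared with vehicle.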
# [5] = NCI Yeast Anticancer Drug Screen. Data for the bub3 strain (AID 167); conditions: S. cerevisiae bub3 mutant strain, at 50.0 µM, stronger effect = higher value
# Procedure, shortened: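 Growth of a checkpoint-deficient yeast mutant is measured after compound exposure. Values represent inhibition relative to vehicle.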
# [6] = NCI Yeast Anticancer Drug Screen. Data for the mlh1 rad18 strain (AID 175); conditions: S. cerevisiae mlh1 rad18 strain growth inhibition; at 50.0 µM; stronger effect = higher value
# Procedure, shortened: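 Steps: expose repair-defective yeast to compound; measure growth; express inhibition against vehicle-treated controls.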
Structure (SMILES),growth inhibition [1] [%],growth inhibition [2] [%],growth inhibition [3] [%],growth inhibition [4] [%],growth inhibition [5] [%],growth inhibition [6]
CCCC1(c2ccccc2)NC(=O)NC1=O (stereo unspecified),5.75,0.3,-6.1,-81.1,7.95,-13.7%
CC(=O)c1ccc(C)c(N)c1,-4.15,0.15,6.25,-0.6,-2.15,27.4%
CC(=O)OCCO,9.6,3.5,-9.65,-6.35,-41.8,17.6%
O=C(O)c1ccccc1NCc1ccco1,-14.7,-40.9,14,7.85,-19.6,-5.7%
Cc1cc2nc(CO)[nH]c2cc1C,-2.95,-40,-24.2,7.55,-5.65,1.8%
Oc1ccc(O)cc1,20.6,15,-0.45,-22.6,-0.85,40.3%
c1ccc2c(N3CCCCC3)ncnc2c1,0.85,-1,-4.65,4.8,2.15,-3%
O=C(c1ccc(Cl)cc1)c1ccccc1Cl,37.9,-8.3,41.3,-41.1,25,19%
Cc1ccc(C)n1-c1ccsc1C(=O)NNC(=O)C(Cl)Cl,5.9,13.9,24.8,21.1,21.7,20.7%
Nc1ccc(NC(=O)c2cccc(N)c2)cc1,15.2,3.5,6.4,-7.8,19.2,22%
CC1CC(O)CC(C)(C)C1 (stereo unspecified),5.55,-10.1,1.35,-25.4,2.2,-4.25%
O=C(CN1CCNCC1)N1CCOCC1,-25.6,-25.1,-17.8,-23.9,-16.7,-13.8%
CCOC(=O)C(=O)C=P(c1ccccc1)(c1ccccc1)c1ccccc1,-29.5,-22.4,-21.9,-8.9,-40.9,-24.2%
CC(C)OC(=O)c1cc(NC(=S)OC(C)C)ccc1Cl,3.95,10.2,22.9,15.3,32.5,85.1% (active)
CCOc1ccc(/C=C/C(=O)c2ccccc2)cc1,-9.9,-15.9,24.6,-20.1,22.4,-19.6%
O=C(NCO)c1ccccc1,36.2,1.95,-1.65,7.75,13.9,27.9%
COC(=O)/C=C1\Sc2cc(F)ccc2NC1=O,-12.9,2.45,13.9,-44.2,-8.5,-6.55%
O=C(Nc1cccc(NC(=O)Nc2cc(C(F)(F)F)ccc2Cl)c1)Nc1cc(C(F)(F)F)ccc1Cl,18.8,-15.8,9.55,19.4,14.9,11.7%
C#Cc1cccc(NC(=O)c2ccc(Cl)cc2Cl)c1,9.95,-9.7,26.6,24.2,25,15.7%
COC(=O)Nc1cccc(Cl)c1OC,8.6,-21.4,0.45,2.05,3.55,-6.55%
COC(=O)C(C)Oc1ccc(OC#N)cc1 (stereo unspecified),-21.3,-14.1,8.9,-3,6.25,23.5%
O=[N+]([O-])c1cccc(N=Nc2ccc(O)cc2O)c1,30.6,-5.65,65.5,15.6,4.2,20.6%

Structure (SMILES),growth inhibition [1] [%],growth inhibition [2] [%],growth inhibition [3] [%],growth inhibition [4] [%],growth inhibition [5] [%],growth inhibition [6]
CC(C)(O)C#CC#CC(C)(C)O,30.9,4.2,5.4,3.8,-41,-0.55%
O=C(O)C(c1ccccc1)C(O)c1ccccc1 (stereo unspecified),5.35,-21.4,-22.7,-26.1,-30.4,-7.45%
O=C(N/N=C/c1ccccc1O)Nc1nn[nH]n1,-15.8,-10.2,16.1,-7.8,0.85,9%
Cc1ccc(C(=O)N/N=C/c2ccc3c(c2)OCO3)cc1,18.1,8.35,4.15,10.8,6.2,6.75%
COc1ccc(/C=C/c2cccc[n+]2C)cc1,1.35,1.3,-7.1,0.55,-9.9,-11.2%
CC1Cc2ccccc2O1 (stereo unspecified),2.7,0.35,-3.7,-2.35,2.9,11%
CCc1nn(Cc2ccccc2)c2nc(C)c(CCc3ccccc3)c(Cl)c12,-6.85,-4.6,-0.45,2.6,7.35,-2.75%
Clc1ccc(-c2nnc(-c3cccc4ccccc34)o2)cc1,-22.9,-56.9,-29.4,0.15,-19.6,-24.6%
c1cc2cccc3c4cccc5cccc(c(c1)c23)c54,-18.9,-22.6,-17.9,10.8,-4.15,-15.4%
Nc1nc2c(c(-c3nc(N)nc4c3CCc3ccccc3-4)n1)CCc1ccccc1-2,-0.5,-12.6,-25.1,3.05,-20.5,2.9%
OC1OC(COC(c2ccccc2)(c2ccccc2)c2ccccc2)C(O)C(O)C1O (stereo unspecified),-11.9,-0.95,-16.6,14.4,-3.7,-17%
CCCC(=O)Nc1ccc2c(c1)CN1C(=O)c3ccccc3C1=N2,-11.7,1.8,7.75,5.15,-1.65,-7.15%
COc1ccccc1NC(=O)C1=C(C)NC(C)=C(C(=O)Nc2ccccc2OC)C1c1cccc([N+](=O)[O-])c1,-3.3,23.2,-8.05,-3.9,20.4,11.3%
Cc1cc(C)cc(NCCC#N)c1,15.5,-32.5,18.4,-1.75,11.8,-17.4%
COc1ccc2c(c1)CCc1c-2n[nH]c1-c1[nH]nc2c1CCc1cc(OC)ccc1-2,0.5,0.35,-11.2,-5.55,-16.1,-5%
c1ccc(/C(=N\N=C(/c2ccccc2)c2cccs2)c2cccs2)cc1,18.3,-23.1,25.7,-2.8,23.6,10.6%
O=C(O)C(Cc1ccccc1)C(=O)O,5.8,-7.15,-27.7,-33,-18.4,-7.2%
CC1(C)Nc2cccc3c(N=Nc4ccc(N=Nc5ccccc5)c5ccccc45)ccc(c23)N1,-50.5,-38.1,-27,-2.2,-5.2,-74.6%
O=C(O)c1cccc([N+](=O)[O-])c1,-28,-8,-21.8,-27.1,-23.1,-27.4%
O=C1C=CC(=O)N1c1ccc(I)cc1Cl,29.9,18.3,44.1,23.8,32.3,22.1%
CC1(C(N)=O)CCC(C(=O)O)C1(C)C (stereo unspecified),10.3,-3.45,14.4,-29.9,-3.45,8.15%
COc1ccc(/C(C#N)=C2C=C/C(=N/O)c3ccccc3\2)cc1,-5.15,14.6,8.75,-22.2,9.25,19.9%

Structure (SMILES),growth inhibition [1] [%],growth inhibition [2] [%],growth inhibition [3] [%],growth inhibition [4] [%],growth inhibition [5] [%],growth inhibition [6]
CCOC(=O)/C(C#N)=C/c1cccc(C)c1,-19.4,22.8,-25.2,13.3,23.2,-6.55%
C=CC(=O)OCCCCCCCC,5.4,-14.3,-29.4,-34.5,2.4,2.85%
COc1cc(-c2ccc(NC(=O)NC3CC3)c(OC)c2)ccc1NC(=O)NC1CC1,-26.9,-23.2,-24.1,3.15,-25.2,-25.8%
CC(=O)NCc1cc(C)c(C)cc1C,12.5,-20.1,1.25,9.15,5.3,8.5%
N#CCc1ccc([N+](=O)[O-])cc1,-14.2,8.3,-13.5,-2.1,15.2,-6.3%
CCOC(=O)/C(=C/c1ccc(OC)cc1)N(CC)CC,-45.8,-22.7,-17.4,0.5,-19.1,-20.4%
CC(=O)c1sc2c(c1OC(=O)c1ccc(Cl)cc1Cl)c(=O)n(-c1ccccc1)c(=S)n2-c1ccccc1,-3.95,-23.3,-19.4,-5.65,-6.55,-3.85%
CCNc1nc2c(cnn2C)c(=O)[nH]1,-16.6,28.4,4.4,-34.1,28.1,29.4%
CCCCOC(=O)c1ccc(C(C)C)cc1,8.85,6.85,8.65,-19.4,7.55,4.35%
CCOC(=O)Nc1nn[nH]n1,7.75,1.35,32,4.15,-4.95,3.65%
COCCOC(=O)c1ccc(C(C)C)cc1,8.8,0.35,0.2,-9.35,2.75,-0.45%
Cc1nc2ccccc2c(C(=O)O)c1O,9.45,-10.2,1.5,6.65,11.1,19.9%
Cc1ccncc1C(N)=O,-1.4,-2.8,-9.55,-0.85,-11,3.3%
CN(C)CCN(Cc1ccccc1)c1ccccc1,-16.1,-41.6,-13.6,-10.7,-20.8,-12%
CC1=CC(=O)c2ccccc2C1=O,14.4,15.3,0.1,13.2,25.6,18.2%
CC(C)=NNc1ccc([N+](=O)[O-])cc1[N+](=O)[O-],35.1,12.8,8.3,25.4,-5.75,44.3%
CC(=O)c1ccc(N=C(C#N)C2=C(O)c3ccccc3C2=O)cc1,15.7,-12.4,25.8,14.2,10.9,13.3%
CCOC(=O)CCCC(=O)OCC,20.8,-8.1,1.65,7.7,22.8,19.6%
O=C(O)CCCC(=O)O,-36.5,-0.7,-22.6,-21.4,-51.6,4.5%
O=c1[nH]n(-c2ccccc2)c(=O)cc1Cl,-0.9,2.25,-4,-0.3,3.55,2%
COc1cc2c3cc1Oc1c(OC)c(OC)cc4c1C(Cc1ccc(O)c(c1)Oc1ccc(cc1)CC3N(C)CC2)N(C)CC4 (stereo unspecified),1.05,0.55,0.65,6.9,8.1,-89.8%
Oc1ccccc1-c1nnco1,-1.9,-13.8,0.35,4.35,-2.15,-8.7%

Structure (SMILES),growth inhibition [1] [%],growth inhibition [2] [%],growth inhibition [3] [%],growth inhibition [4] [%],growth inhibition [5] [%],growth inhibition [6]
COc1ccc(-c2cc(-c3cc(-c4ccc(OC)cc4)nc(N)n3)nc(N)n2)cc1,-13,4.45,-20.8,-2.65,-2.65,9.8%
Cc1cc2ccccc2c(O)c1C#N,32.5,17.9,6.3,-4.3,1.3,48.9%
Cc1nc2ccccc2c2nnc(SCC(=O)N(Cc3ccccc3)c3ccccc3)n12,6.9,6.6,-28.1,8.25,-3.9,2.25%
CC(=O)Cc1ccc(-c2ccccc2)cc1,18.4,14.8,8.3,-25.4,10.3,24.6%
COc1ccc(C2(O)CCCCC2)cc1,17.7,-13.2,2.85,6.45,7.35,28.2%
Oc1ccc(Cc2ccccc2)c2cccnc12,-27.7,-8.6,-12.7,-19.4,-17.1,34.6%
NC(=S)CN1CCOCC1,-2.6,-3.2,-5.9,1.6,1.3,2.15%
Cc1cc2nc(CC(=O)c3cccc([N+](=O)[O-])c3)c(=O)[nH]c2cc1C,22.2,10.9,7.1,20.5,-6.15,39.5%
CCOC(=O)CCCS(C)(=O)=O,-26.5,-19.6,-32,-17.9,-1.95,7.3%
CCC(O)CC(CC)CO (stereo unspecified),-4.1,-2.7,4.4,-32.7,-12.2,-10.1%
O=C1c2ccccc2C(=O)c2c1ccc(C(=O)O)c2[N+](=O)[O-],29.4,16.6,32.2,31.8,19.7,28%
O=C(NC1CCCCC1)OCc1c(COC(=O)NC2CCCCC2)c(-c2ccc(Cl)c(Cl)c2)n2c1CCC2,16,7.1,27.4,43.3,-5.3,6.9%
CC(=O)c1c[nH]c2ccccc12,-6.8,-9.85,-19.6,-53.2,-2.25,9.15%
Cn1cnc2nc(Cl)nc(Cl)c21,13.1,23,10.7,-0.05,27.1,11.2%
O=C(Nc1ccccc1)OCCc1ccccc1,45.3,37.8,27.4,42.9,37.6,34.2%
CN(C)/N=C/c1ccccc1O,1,4,-16.9,-6.85,-21.6,2.9%
CC(C)CCOC(=O)c1ccccc1,-7.2,-22.5,-34.1,-68.9,-29.1,-22.9%
CSC(=N\N=C\c1ccc(N(C)C)cc1)/N=C/N(C)C,-4.3,-8.15,6.05,7.65,18.6,25.1%
O/N=C/c1ccc(O)cc1O,-11.9,-5.45,-32.1,-29.9,17.9,-33.4%
Nc1ccc(N=Nc2ccc(O)cc2)c(N)n1,-15.7,-20.1,-16.7,2.85,22.7,-4.7%
